This is a sample that favours compounds with a hit; in the whole collection about 14% have one here.
Shiga toxin inh: inhibitors of Shiga toxin in Vero cells. Vero cells, Shiga toxin protein synthesis inhibition reporter. inhibition, % at 38.7 µM. hit rate 9.2% among 290,000. AID 2315; in the data active = inhibition mostly above about 28%, no sharp cut-off; inactive = mostly below about 43%; also: 0% is about no effect
Cycloheximide cs: affects cycloheximide protein synthesis inhibition readout, counter-screen; cell reporter, cycloheximide protein synthesis inhibition counterscreen; max response, %; hit rate 12% among 300,000; in the data active = max response mostly above about 13%, no sharp cut-off; inactive = mostly below about 14%; also: read at 38.3 µM for the half of the compounds with a filed dose; 0% is about no effect
NS1 function inh: inhibitors of influenza NS1 protein function. AID 2326. Potency, µM (highest dose often 46.1 µM), for the others: top-dose activity, positive = more growth. hit rate 0.4% among 270,000; calls by dose curve; also: potency is read from the fitted curve at half-maximal effect; actives are rising curves; nearly all actives have a fitted effect of over 50% in size
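Compounds were scored for reversing the slow growth caused by influenza A NS1 in S. cerevisiae, measured by optical density at 600 nm. Assay medium contained 2% galactose at pH 6.0; NS1-free yeast of the same strain were the positive control.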
LmPK inhibitor: inhibitors of Leishmania mexicana pyruvate kinase | purified LmPK, Kinase-Glo ATP luminescence, 1 h | Potency, µM (highest dose often 57.5 µM), for the others: at the top dose activity change, negative = inhibition, most hits filed as inhibitors | hit rate 0.37% among 290,000 | Q27686; also: potency is read from the fitted curve at half-maximal effect; % is scaled to controls: 0 for no effect and ±100 for the full control effect
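ATP generated from ADP (0.1 mM) and PEP (0.5 mM) by 0.1 nM LmPK over 1 h at room temperature (pH 7.2 imidazole buffer) was detected by coupled luciferase luminescence. Values were normalized to uninhibited and no-enzyme wells.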
Giardia FBPA inh: inhibitors of Giardia lamblia fructose-1,6-bisphosphate aldolase; A8B2U2; purified Giardia FBPA; Potency, µM (top dose mostly 59.6 µM), for the others: at the top dose activity, negative = inhibition, most hits filed as inhibitors; hit rate 0.71% among 290,000; AID 2451; also: potency is read from the fitted curve at half-maximal effect; % is scaled to controls: 0 for no effect and ±100 for the full control effect; nearly all actives have a fitted effect of over 55% in size
Target sequence (A8B2U2 whole entry, looked up): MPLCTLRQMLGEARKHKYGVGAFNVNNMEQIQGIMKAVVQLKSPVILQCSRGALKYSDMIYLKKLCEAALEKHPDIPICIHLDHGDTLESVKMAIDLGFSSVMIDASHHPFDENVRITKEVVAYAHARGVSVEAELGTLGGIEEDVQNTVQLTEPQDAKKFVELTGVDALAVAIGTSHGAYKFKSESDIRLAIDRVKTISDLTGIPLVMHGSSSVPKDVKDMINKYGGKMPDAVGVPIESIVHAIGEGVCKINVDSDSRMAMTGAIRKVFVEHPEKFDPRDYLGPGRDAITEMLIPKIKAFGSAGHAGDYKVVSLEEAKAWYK
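Giardia FBPA (40 nM reagent) was preincubated 10 min at RT with compound (up to 57.5 uM final), then substrate plus GAPDH/TPI/NAD/arsenate coupling system with diaphorase/resazurin was added; resorufin fluorescence (525/598 nm) was read after 20 min.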
Starred values were filed as active, the others as inactive; u = inconclusive; x = no result shown; [ ] = another dose, or the depositor's remark. Unless noted, calls follow the shape of the dose curve; as a rule, active = well fitted curve in the direction sought with a large enough effect; inconclusive = small, poorly fitted or top-dose-only effect, or another doubt; inactive = no such curve, though single readings can be large; an effect the other way counts as inactive or inconclusive.

SMILES	Shiga toxin inh	Cycloheximide cs	NS1 function inh	LmPK inhibitor	Giardia FBPA inh
COc1ccc(CC(C(=O)Nc2ccc(OC)cc2)c2nn[nH]n2)cc1 (stereo unspecified)	-9	2	8%	0%	u
O=C(NC1CCCC1)C1=COCCO1	3	-5	5%	-1%	4%
COC(=O)/C(=C\c1cc(OC)c(OC)c(OC)c1)c1nc2ccccc2[nH]1	37	22*	1%	-7%	-3%
Cc1cccnc1CN1CCN(C(=O)CCc2nnc(CCc3ccccc3)o2)CC1	74*	25*	-3%	-1%	-1%
CC1(C)Nc2ccccc2C(=O)N1c1ccccc1	x	19*	-12%	3%	-8%
COc1cc(/C=N/NC(=O)NC2CCCCC2)ccc1O	43*	14*	-1%	1%	0%
COc1ccc(-c2nc3cnc(OC)nc3n(-c3ccc(OC)cc3)c2=O)cc1	x	x	x	x	1%
Brc1cc(Br)c2nc(-c3ccc(N4CCOCC4)cc3)ccc2c1	55*	38*	12%	4%	-9%
O=C(Oc1cccnc1)c1ccccc1[N+](=O)[O-]	-15	-1	-7%	2%	8%
O=C(N/N=C/c1cc([N+](=O)[O-])ccc1O)c1cccc(N2CCCC2=O)c1	-4	-3	-1%	0%	u
Cc1ccc(CNC(=O)CCC2CCCN(Cc3cccc4ncccc34)C2)o1 (stereo unspecified)	24	11*	-7%	5%	-1%
Cn1cc([N+](=O)[O-])c(C(=O)Nc2nccs2)n1	40	30*	-1%	-3%	-3%
CC(=O)Nc1ccc(NC(=O)c2nc(S(=O)(=O)Cc3cccc(C)c3)ncc2Cl)cc1	99*	46*	18%	-7%	x
CCOc1ccc(CNC(=O)CN2C(=O)C(c3ccccc3)Oc3cccnc32)cc1 (stereo unspecified)	2	-2	1%	2%	11%
N[C@@H](C(=O)O)c1cc(O)ccc1Cl	x	x	x	x	0%
N/C(=N\OC(=O)c1ccc([N+](=O)[O-])cc1)c1cccnc1	117*	14*	-8%	-20%	0%
N#C/C(=C\c1ccc(-c2nc3ccccc3s2)o1)C(N)=O	50*	38*	-4%	-11%	-1%
COc1ccc(C2/C=C\CN(CC(C)C)C(C)C(=O)N2Cc2ccc(F)cc2)cc1 (stereo unspecified)	142*	31*	x	x	-1%
Cc1ccc(NC(=S)NNC(=S)NCc2ccccc2)cc1	18	-3	-18%	5%	12%
CCc1nnc(NC(=O)NC(C)(C)C)s1	95	24*	-3%	8%	-3%
Oc1ccccc1/C=N/Nc1ncc(Br)cn1	74*	66*	-6%	-8%	-5%
O=C(Nc1cccc([N+](=O)[O-])c1)Nc1ccc2c(c1)OCCO2	53	33*	-2%	2%	-18%
Cc1nc2ccc(NC(=O)Nc3ccnc4cccnc34)cc2o1	x	x	x	x	1%
COc1ccc(C(=O)Nc2nc(C)cc(C)n2)cc1	15	1	8%	5%	-6%
COC(=O)[C@@H](Cc1ccc(O)cc1)NC(=O)[C@H]1CCC(=O)N1C(=O)OCc1ccccc1	-3	-1	-1%	-13%	11%
SMILES	Shiga toxin inh	Cycloheximide cs	NS1 function inh	LmPK inhibitor	Giardia FBPA inh
COc1cc(Br)cc(/C=C/c2ccc3cccc(O)c3n2)c1OC	-2	-3	8%	14%	17%
COc1ccc2[nH]cc(CCNc3nc(-c4c(C)noc4C)nc4ccccc34)c2c1	x	x	x	x	-20%
CC(C)(C)NC(=O)C(c1ccc(I)cc1)N(CCN1CCOCC1)C(=O)CCCNC(=O)c1ccccc1 (stereo unspecified)	x	x	x	x	8%
CCc1ccc2c(c1)C(c1ccc([N+](=O)[O-])cc1)=NNC(c1ccc(F)cc1)=N2	63*	24*	10%	-1%	-1%
CCOc1ccc(OCc2cccc(C(=O)O)c2)cc1	41	18*	-140%	6.3µM*	21%
O=C1C(NS(=O)(=O)c2cccs2)=C(N2CCN(c3ccccc3)CC2)C(=O)c2ccccc21	44*	11	10%	-22%	u
CCCCC#Cc1nc(NC)c2ncn([C@@H]3O[C@@H](CO)[C@H](O)[C@H]3O)c2n1	x	x	x	x	6%
CC(C)NC(=O)NC(=O)COC(=O)c1ccc(F)cc1F	-4	-1	-5%	0%	4%
Cc1ccc(-n2c(-c3cnccn3)n[nH]c2=S)c(Br)c1	-4	8	1%	32µM*	-18%
NC(=O)C1CCN(CC(O)COc2ccc(-c3ccccc3)cc2)CC1 (stereo unspecified)	-11	2	12%	-2%	-2%
CC(C)Cc1nnc(NC(=O)C23CC4CC(CC(C4)C2)C3)s1	26	5	3%	3%	18%
c1ccc(CCNc2nc(-c3ccccn3)cs2)cc1	86*	40*	-53%	-9%	-25%
COc1ccc(Nc2nc(N)nc(CSC(=S)N3CCCCC3C)n2)cc1 (stereo unspecified)	65*	28*	12%	2%	-18%
Cc1cc(C(=O)Nc2cccc(C)c2C)n(-c2ccccc2)n1	51*	24*	-3%	-10%	-5%
CCCC(=O)N1CCN(c2nc3ccccc3s2)CC1	42*	42*	-13%	-13%	-2%
O=C(Nc1nccs1)c1cccc(NC(=O)C(F)(F)F)c1	73*	18*	-4%	1%	-3%
CCN(CCCCO)c1nc(C)nc2c1c(C)c(C)n2-c1c(C)cc(C)cc1C	-10	-8	x	x	-17%
COc1ccc(OCc2cc(C(=O)NCCc3ccccc3)no2)c(Cl)c1	-5	-4	-11%	4%	2%
Cc1ccc2cc3cc(C(=O)NCCCN4CCCC4)oc3nc2c1	1	1	-3%	8%	0%
CCC(=O)Nc1cccc(-c2nnc(-c3cccc(NC(=O)CC)c3)o2)c1	-7	12	1%	5%	6%
Fc1cccc(Cl)c1CN1CCN(c2nc3ccccc3s2)CC1	159*	53*	-12%	-1%	-1%
C/C(CC(=O)Nc1ccccn1)=N\NC(=O)c1cccc(C)c1	40*	21*	2%	-5%	-23%
Cc1nc2ccc3nc(NC(=O)c4ccco4)sc3c2s1	x	x	-4%	x	x
O=C(Nc1ccc2c(c1)OCCO2)NC1(C(F)(F)F)Oc2ccccc2O1	89*	92*	23%	u	-10%
CN(C)c1ccc(-c2cc(NCc3ccccc3)ncn2)cc1	x	x	x	x	-12%
CC(C)(C)c1ccc(NC(=O)c2ccc(=O)[nH]n2)cc1	111*	54*	-3%	1%	-12%
Cc1cccc(N2CCN(CC(=O)Nc3ccc(S(=O)(=O)N4CCOCC4)cc3)CC2)c1C	2	-2	-22%	-1%	x
O=C(NC1CCCCCCC1)c1ccc2c(c1)OCO2	48*	42*	-31%	u	-13%

Bioassay records as filed in PubChem.
